Measurements as given in ChEMBL document CHEMBL3988442, “University of Dundee, Small-Polar-MMV Screening Library” (2021).
In all, about 48,000 compounds went through this assay and about 13,000 (27%) showed an effect of 50% or more. The list shows a part of the results.

The molecules below were run on Wolbachia pipientis (assay: Anti-Wolbachia Cell-Based Screen). Conditions: 5 µM.
Type: functional
Set-up: scale not given: in the data most compounds retested in dose-response had high values

Row | Structure (SMILES) | Percent Effect
1 | COc1ccc(OC2CCN(C(=O)c3cnc(C)s3)CC2)cc1 | -7.331%
2 | CNc1cc2c(nn1)CCN(C(=O)c1ccc(-n3cccn3)nc1)C2 | 108.2%
3 | CC(C)N(CC(=O)Nc1cccc(C#N)c1)C1CC1 | -12.82%
4 | COc1cccc(C(=O)N2CCN(C(=O)CCCn3ccnc3)CC2)c1 | -1.45%
5 | CCC(=O)NC(Cc1cc(N(C)C)nc(C2CC2)n1)c1ccccc1 (centres undefined) | 105%
6 | FC(F)(F)Cn1ccnc1CN1CCCC1c1noc(C2CC2)n1 (centres undefined) | 2.411%
7 | CCCc1cc(NCCn2cccn2)n2ncnc2n1 | -13%
8 | Cc1cnc(N2CCOC3(COCCN(c4nccs4)C3)C2)nc1 (centres undefined) | 7.245%
9 | COCC1CN(S(=O)(=O)N(C)C)Cc2ncn(CC3CC3)c21.O=C(O)C(F)(F)F (centres undefined) | 108.7%
10 | CN(C)Cc1nnc2n1CCN(c1cnccn1)CC2.O=C(O)C(F)(F)F | -7.956%
11 | CCOCCCn1c(NC(=O)c2cnn(C)c2)nc2ccccc21 | -0.9199%
12 | COc1cccc(CN2CCCCCC2c2sccc2C)c1O (centres undefined) | 115%
13 | CS(=O)(=O)N[C@@H]1CCN(Cc2cccnc2)[C@H]1Cc1cccnc1 | 0.03565%
14 | O=C(O)C(F)(F)F.O=S(=O)(C1CC1)N1CCO[C@H]2[C@H](OCCN3CCCC3)CC[C@@H]21 | -18.3%
15 | COc1ccc(C(=O)N2C[C@@H](C(=O)O)[C@H](c3ccccc3C)C2)c(O)c1 | -2.704%
16 | COc1ccccc1CNC(=O)C[S+]([O-])Cc1cc(C)on1 (centres undefined) | 100.1%
17 | Cc1nn(C)c(N(C)C)c1CNCc1ccccc1CN(C)C | 13.98%
18 | COCc1ccc(C(=O)N2CCc3c(ncnc3N3CCOCC3)C2)o1 | -21.39%
19 | CC1(C)CN(C(=O)c2ncc(F)cc2F)CCC1(O)CN1CCOCC1 (centres undefined) | -6.83%
20 | CCOCC1CN(C(=O)c2ccncn2)Cc2cnn(C)c21.O=C(O)C(F)(F)F (centres undefined) | -8.665%
21 | CC(NC(=O)N1CCC(CO)CC1)c1csc2ccccc12 (centres undefined) | -26.26%
22 | O=C(Cc1ccc(-n2cnnn2)cc1)Nc1nncs1 | -7.49%
23 | CC(C)(C)c1cc(C[C@H]2CNCC[C@H]2CC(=O)NC2CCCCC2)no1 | 10.2%
24 | COCCO[C@H]1CCN(c2cc(OC)ncn2)[C@H]1Cc1cnn(C)c1 | -1.257%
25 | Cc1cnn(C2CCCN(C(=O)c3ccc(N(C)C)nn3)C2)c1 (centres undefined) | -2.152%
26 | CCOCC(=O)N(Cc1ccccn1)Cc1ccccc1C | -6.914%

Row | Structure (SMILES) | Percent Effect
27 | Nc1ncccc1CN1CCCn2nc(CCC(=O)NC3CC3)cc2C1 | 172.9%
28 | Cc1nc(C(C)C)sc1C(=O)N1CCC(N2CCSCC2)CC1 | 96.22%
29 | Cc1nc(N2C[C@@H](CN3CCCCC3)[C@@H](CO)C2)c2sccc2n1 | 8.907%
30 | CCC[C@H]1CN(Cc2cscn2)C[C@@H]1NC(=O)C1(COC)CCC1 | 6.083%
31 | OC1CCN(C2CCN(Cc3cccc(Cn4cccn4)c3)CC2)CC1 | 19.22%
32 | CC(C)C(=O)NS(=O)(=O)CCc1ccccc1 | -1.365%
33 | O=S1(=O)c2cccnc2OC(COc2ccccc2)CN1CC1CC1 (centres undefined) | 113.6%
34 | COc1ccc(CN2CCOC3(CCCN(c4nnc(C)o4)C3)C2)cc1.O=C(O)C(F)(F)F (centres undefined) | -9.107%
35 | c1ccc(CN2CCC(Nc3ncnc4c3CCNCC4)C2)cc1 (centres undefined) | 76.79%
36 | CC(C)c1nc(Cn2cncn2)n(-c2ccccn2)n1 | -15.87%
37 | Cn1ccnc1-c1noc(NCc2ccc3c(c2)OCCO3)n1 | -0.6068%
38 | COCCN1C(=O)CC[C@]12CC[C@@H](NCc1nccs1)CC2.O=C(O)C(F)(F)F | -1.329%
39 | Cc1ccc(=O)n(CC2(O)CCN(Cc3cccs3)CC2)n1 | 102.3%
40 | Cc1sc(-c2ccco2)nc1C(=O)NCC1CCOC1 (centres undefined) | 3.177%
41 | CCOC(=O)CC(C)Nc1nc(C2CCCC2)nc2c1cnn2C (centres undefined) | -2.112%
42 | O=C(O)C(F)(F)F.c1cncc(-c2ccc3c(c2)C2(CC3)CCN(c3nncs3)CC2)c1 | 7.623%
43 | CCN1CC[C@@]2(C(=O)N3CCOCC3)CCN(C(=O)CC(C)C)CC[C@@H]12.O=C(O)C(F)(F)F | -11.51%
44 | CC(=O)N1CC(=O)N(c2ccccc2)CC12CCN(CC1CC1)C2.O=C(O)C(F)(F)F (centres undefined) | -3.194%
45 | CCOCc1nc(N2CCCC2)sc1C(=O)NCc1ccco1 | 113.4%
46 | Cc1nc(C)n(CC(=O)N2CCCC(c3nc(C)n4c(C)csc34)C2)n1 (centres undefined) | 71.32%
47 | CCc1nc(CN(C)C(=O)NC(C)c2cccc(NC(C)=O)c2)cs1 (centres undefined) | 4.996%
48 | Cc1nc(C(C)C)sc1CNC(=O)CCCN1CCCCC1 | -2.668%
49 | COC(=O)c1ccc(N2CCN(CCS(C)(=O)=O)C(C)C2)cc1 (centres undefined) | 130.9%
50 | COc1cc(CC(O)CO)c(OC)c2c1OCO2 (centres undefined) | 13.41%
51 | O=C(c1ccccn1)N1CCC(Cc2cnc3[nH]ccc3c2)CC1 | 136.1%
52 | COCCCC1(C(=O)O)CCCN(C(=O)c2ccc(C(C)C)[nH]c2=O)C1 (centres undefined) | 4.25%

Row | Structure (SMILES) | Percent Effect
53 | c1ccc2oc(N3CCCCC3Cn3cncn3)nc2c1 (centres undefined) | -11.74%
54 | O=C(NCCCOc1cccnc1)c1cn(Cc2ccccc2F)nn1 | -6.028%
55 | Cc1ncnc2c1CCN(C(=O)c1cccc(F)c1)CC2 | -5.781%
56 | CN1CC(=O)N(c2cccc(F)c2)CC12CCN(S(=O)(=O)C1CC1)C2.O=C(O)C(F)(F)F (centres undefined) | -1.497%
57 | CCN(C(=O)c1ccc2nnc(C3CCN(CCOC)C3)n2c1)C(C)C.O=C(O)C(F)(F)F (centres undefined) | 2.172%
58 | CN(C)C(=O)Cc1ccccc1NCc1noc(-c2ccccc2)n1 | 11.76%
59 | O=C(NCCN1CCOC1=O)c1cnc(-c2cccnc2)nc1 | 103%
60 | CC(C)CN1CCC(C(=O)Nc2cc(C(F)(F)F)c[nH]c2=O)CC1 | -2.2%
61 | COC(=O)C1CN(Cc2ccn(-c3ccc(F)cc3)n2)CCO1 (centres undefined) | -3.694%
62 | COCCn1cnc2ccc(NC(=O)C(C)C)cc2c1=O | 110.7%
63 | Cc1ccc(CN2CC(O)CN(C(=O)C3CC3)CC2=O)cc1 (centres undefined) | 98.84%
64 | CCn1cnnc1CN(C)c1nccc(C2CCCC2)n1 | -5.507%
65 | COCCCS(=O)(=O)N1CCN(Cc2cccn2C)CC1 | -42.29%
66 | Cc1nonc1NC(=O)C1SCCc2ccccc21 (centres undefined) | -22.17%
67 | CC(=O)N1CCC(c2nc3ccc(C)cn3n2)CC1 | 109.2%
68 | CNS(=O)(=O)c1ccc(CNC(=O)c2cccc(C)n2)cc1 | 84.72%
69 | CCOCCN1CCN(Cc2cccc(C(=O)N(C)C)c2)CC1 | -1.534%
70 | Cc1csc(CN(C)C(=O)C2CCC(=O)N(CCN(C)C)C2)n1 (centres undefined) | 2.129%
71 | Cc1cc(C)n(-c2ccc(C(=O)N3CCCC3c3cnn(C)c3)cc2)n1 (centres undefined) | -0.5529%
72 | O=C1CCCN1CC1CCCCN1C(=O)Nc1cccnc1 (centres undefined) | 2.863%
73 | CCCc1cc(C(=O)N(Cc2cccnc2)C[C@@H]2CCC(=O)N2)no1 | -10.16%
74 | COC(=O)c1cnc(C(=O)N(c2ccc(OC)c(F)c2)C(C)C)cn1 | -7.917%
75 | Cc1cc(NC(=O)NCC(C)N2CCOCC2)n(C)n1 (centres undefined) | 113%
76 | Cn1cc(C(=O)N2CCCC(CN3CCCC3=O)C2)cn1 (centres undefined) | 73.94%
77 | O=C(c1ccccc1F)N1CCN(c2ccc(-n3cccc3)nn2)CC1 | -6.21%
78 | Cn1ncc(N2CCC(CNC(=O)[C@@H](N)C3CCCCC3)CC2)cc1=O | -13.96%

Row | Structure (SMILES) | Percent Effect
79 | CCc1nc(CN(C)C2CCN(CCc3ccccn3)C2)no1 (centres undefined) | 16.6%
80 | CC(=O)Nc1ccc(-n2ccc3nc(N4CCCC4)ncc3c2=O)cc1 | 4.031%
81 | Cn1cccc1C(=O)N1CCO[C@H]2[C@H](OCc3cccnc3)CC[C@@H]21.O=C(O)C(F)(F)F | -1.301%
82 | COCCN1C[C@@H](C)[C@@]2(COCCN(C(=O)c3cccs3)C2)C1.O=C(O)C(F)(F)F | 3.824%
83 | Cn1cc(N2C(=O)CC[C@@H]3[C@H]2CCN3C(=O)c2cscn2)cn1.O=C(O)C(F)(F)F | -22.63%
84 | Cc1nc(=O)c2ccccc2n1C1=CCN(CC(=O)N2CCCC2)CC1 | 121.3%
85 | CCOc1cc(C)nc(N2CCN(C(C)c3nc(C)no3)CC2)n1 (centres undefined) | -8.841%
86 | CC(C)c1noc(C[S+]([O-])CC(=O)Nc2cc(F)ccc2F)n1 (centres undefined) | -11.5%
87 | CC(CNC(=O)N1CCN(c2cnccn2)CC1)Cc1cccs1 (centres undefined) | -7.53%
88 | FC(F)(F)C1CCc2nnc(CNCc3ccsc3)n2C1 (centres undefined) | 11.3%
89 | CC(O)Cc1cn(CC2CCN(c3nccc4occc34)CC2)nn1 (centres undefined) | 2.668%
90 | COc1cccc(CC(=O)N2Cc3nccn3CC(CN(C)C)C2)c1 (centres undefined) | 80.89%
91 | O=C(CCCc1cn[nH]c1)N1C[C@H](CO)C[C@H](CN2CCCC2)C1 | 5.812%
92 | Cc1cc(CNc2ccc(C(F)(F)F)cc2)no1 | 98.51%
93 | CC(C)CCCNC(=O)Nc1ccc(C(N)=O)c(Cl)c1 | 114.9%
94 | O=C(Cc1ccc(F)cc1)NCCNCc1cccc(O)c1 | 75.28%
95 | FC(F)(F)c1cc(NCCCn2cccn2)nc(-c2cccnc2)n1 | 19.81%
96 | O=C(Cn1ccc2ccccc21)N1CCC(Oc2ncccc2Br)CC1 | 10.7%
97 | O=C(Cc1cccs1)N1C[C@@H]2CC[C@H](C1)N(Cc1ccccn1)C2=O | 15.92%
98 | O=C1CC(N(C(=O)c2ccccc2Br)C2CC2)C(=O)N1 (centres undefined) | -20.12%
99 | Cc1nnsc1CN1C[C@H]2CC[C@@H]1CN(Cc1ccc(F)cc1)C2 | 24.86%
100 | O=C(OCCNc1ncccn1)c1ccc(Br)s1 | -22.12%
101 | COc1ccc(Cn2nc(C(N)=O)ccc2=O)c(Cl)c1 | 8.088%
102 | Cn1c(C2CC2)nc2c1CCN(CC(=O)Nc1nncs1)C2 | -1.4%
103 | Cc1cc(C(=O)N2CCCC(N3CCCCCC3)C2)nn1C(C)(C)C (centres undefined) | -14.1%
104 | O=C(c1ccc(-c2nc[nH]n2)cc1)N1CC[C@H](CO)[C@@H](O)C1 | 11.14%
